Compound activity deposited in PubChem by several laboratories.
This is a sample that favours compounds with a hit; in the whole collection about 3.1% have one here.
Rin1-Abl PPI inh = inhibitors of Rin1-Abl protein binding, primary screen, biochemical, TR-FRET | inhibition, % at 7.35 µM | hit rate 0.4% among 360,000 | AID 588664, 2011; in the data active = inhibition above about 5%, passing the limit was not always enough
Neddylation inh = inhibitors of cullin neddylation, primary screen, biochemical, TR-FRET, uHTS, NAE and Ubc12; NEDD8-conjugating enzyme Ubc12 (Homo sapiens) + NEDD8-activating enzyme E1 regulatory …; calls only at 25 µM; hit rate 0.58% among 360,000; AID 651699, 2012; in the data active = inhibition above about 36%
KLK7 zymogen act = proKLK7 zymogen activators, primary screen, biochemical, fluorescence intensity; purified proKLK7, EDANS-DABCYL substrate fluorescence; 100% is mature enzyme control, 0% vehicle; activation, % at 7 µM; hit rate 0.9% among 370,000;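 active = activation above the mean of all tested compounds plus 3 SD, computed per campaign excluding outliers beyond control limits, cut at about 13% in these data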
UHRF1 MBD2 ctr = UHRF1 methylated DNA binding inhibitors, primary screen, counter-screen for MBD2 inhibitor project, biochemical, TR-FRET, human UHRF1, single concentration. E3 ubiquitin-protein ligase UHRF1 (Homo sapiens), Q96T88. UHRF1 binding to methylated oligo. inhibition, % at 4.4 µM. hit rate 0.75% among 370,000. AID 687016, 2013; in the data active = inhibition above about 21%;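 also: UHRF1 SRA domain binding a hemimethylated CpG hairpin DNA probe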
LEDGF integ inh = blockers of LEDGF/p75-dependent integrase strand transfer – biochemical, TR-FRET, high throughput, primary screen | HIV-1 integrase (with human LEDGF/p75) | TR-FRET IN-LEDGF/p75 DNA integration, Eu/Cy5 | inhibition, % at 3.7 µM | hit rate 0.64% among 370,000 | AID 743269, 2014;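 active = inhibition above the screen-wide mean plus 3 SD, cut at about 13% in these data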;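 also: signal is the Cy5 over europium emission ratio at 671 and 618 nm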
MBD2 inh = inhibitors of MBD2 binding to methylated DNA, primary screen, biochemical, TR-FRET, DNA-binding domain, human; Methyl-CpG-binding domain protein 2 (Homo sapiens), Q9UBB5; MBD2 binding to methylated oligonucleotide; inhibition, % at 4.4 µM; hit rate 0.31% among 370,000; AID 686964, 2013; in the data active = inhibition above about 13%
Target sequence (Q9UBB5 whole entry, looked up, the tested form may be a part): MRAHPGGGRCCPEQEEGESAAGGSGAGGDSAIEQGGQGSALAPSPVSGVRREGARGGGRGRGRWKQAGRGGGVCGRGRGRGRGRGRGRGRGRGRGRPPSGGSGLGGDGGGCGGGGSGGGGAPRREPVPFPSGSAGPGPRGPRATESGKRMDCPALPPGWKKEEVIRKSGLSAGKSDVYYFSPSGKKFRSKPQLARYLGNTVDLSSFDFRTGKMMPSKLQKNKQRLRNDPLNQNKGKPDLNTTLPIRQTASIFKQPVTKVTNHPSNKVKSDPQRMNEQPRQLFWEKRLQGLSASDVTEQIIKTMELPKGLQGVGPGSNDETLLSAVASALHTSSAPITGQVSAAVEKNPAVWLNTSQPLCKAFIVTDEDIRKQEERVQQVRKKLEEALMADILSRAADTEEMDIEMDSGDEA
IN multimer act = HIV-1 IN multimer formation enhancers, counter-screen for LEDGF/p75 integration inhibitor project, biochemical, TR-FRET. activation, % at 7.7 µM. TR-FRET HIV-1 integrase multimerization. AID 1053131, 2014. hit rate 17% among 2,000. shares compounds with LEDGF integ inh; in the data active = activation above about 8.9%
TRFRET interf = TR-FRET optical interference artefacts, confirmation, artefact control for LEDGF/p75-dependent integration inhibitor project, biochemical, HIV-1 IN multimerization | shares compounds with LEDGF integ inh | TR-FRET optical interference counterscreen | inhibition, % at 7.7 µM | 2,000 tested, under 10 active | AID 1053135, 2014;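 active = inhibition above the mean over all tested compounds plus 3 SD, which no compound reached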
LEDGF integ conf = inhibitors of HIV-1 IN-LEDGF/p75 DNA integration, confirmation, biochemical, TR-FRET. hit rate 36% among 2,000. shares compounds with LEDGF integ inh. inhibition, % at 3.7 µM. TR-FRET LEDGF/p75-dependent HIV-1 integration; in the data active = inhibition above about 14%
Large screens that a line does not name were inactive (follow-up assays come after a bar, where shown).

COc1cccc(NC(=O)CSc2nnc(-c3ccco3)c(-c3ccco3)n2)c1	LEDGF integ inh 25 | IN multimer act inactive | TRFRET interf inactive | LEDGF integ conf 39
COc1ccc(-c2nnc(SCC(=O)Nc3ccc4cn[nH]c4c3)n2Cc2ccco2)cc1	none (no result: Rin1-Abl PPI inh, Neddylation inh)
CCN(CC)c1ccc(N=Cc2ccc([N+](=O)[O-])o2)cc1	UHRF1 MBD2 ctr 25, LEDGF integ inh 41 | IN multimer act inactive | TRFRET interf inactive | LEDGF integ conf 18
CC(C)NC(=O)N(C)C[C@@H]1OCc2cnnn2CCCC(=O)N([C@H](C)CO)C[C@@H]1C	none
CC(c1nc2ccccc2[nH]1)n1c(=O)c(-c2cccnc2)nc2ccccc21 (configuration not stated)	none (no result: Rin1-Abl PPI inh)
c1ccc2c(c1)oc1c(-c3ccc4nccn4c3)cccc12	none
Cn1c(SCC(=O)N2CCOCC2)nnc1-c1cnccn1	LEDGF integ inh 20 | IN multimer act inactive | TRFRET interf inactive | LEDGF integ conf inactive
NC1=NS(=O)(=O)NC1c1cccc(Cl)c1 (configuration not stated)	none
Cc1ccnc(NS(=O)(=O)c2ccc(NC(=O)CSc3nc(-c4ccccc4)cc(=O)[nH]3)cc2)n1	none
CN1C2CCC1/C(=C/c1cccn1C)C(=O)/C2=C\c1cccn1C	LEDGF integ inh 13.5 | IN multimer act inactive | TRFRET interf inactive | LEDGF integ conf inactive
NCCc1nc(-c2ccccc2)cs1	none
COc1cc(F)cc(C2=CC(=O)C[C@H](c3ccc(F)cc3)C2)c1	LEDGF integ inh 59 | IN multimer act inactive | TRFRET interf inactive | LEDGF integ conf inactive
CN1C2CCC1/C(=C\c1ccc(F)cc1)C(=O)/C2=C/c1ccc(F)cc1	none
CCCCc1cc(=O)oc2cc(C)c(CN3CCCC3)c(O)c12	LEDGF integ inh 17 | IN multimer act inactive | TRFRET interf inactive | LEDGF integ conf 16
COc1ccccc1N1C(=O)CC(Nc2ccc(N3CCOCC3)cc2)C1=O (configuration not stated)	LEDGF integ inh 15 | IN multimer act inactive | TRFRET interf inactive | LEDGF integ conf inactive
COc1cccc(NC(=O)C2CC(=O)N=C(N)S2)c1 (configuration not stated)	LEDGF integ inh 16.9 | IN multimer act inactive | TRFRET interf inactive | LEDGF integ conf inactive
CCCN1CCCCC(NC(=O)c2ccc(C)cc2C)C1=O (configuration not stated)	none (no result: Rin1-Abl PPI inh, Neddylation inh)
COc1ccccc1N1CCN(C(=O)COc2cc(C)ccc2C)CC1	none
Nc1[nH]c(C(=O)c2ccccc2)c(-c2ccc(Cl)cc2Cl)c1C(=O)c1cccs1	none (no result: Rin1-Abl PPI inh, Neddylation inh, KLK7 zymogen act)
O=S(=O)(Nc1ccc(O)c2ccccc12)c1cccs1	LEDGF integ inh 26 | IN multimer act inactive | TRFRET interf inactive | LEDGF integ conf inactive
COCc1cc(N2CCN(C(=O)OC(C)(C)C)C[C@@H]2C)ccc1N1CC[C@H](O)C1	LEDGF integ inh 17 (no result: Rin1-Abl PPI inh, Neddylation inh) | IN multimer act inactive | TRFRET interf inactive | LEDGF integ conf inactive
O=C(CCc1nc2sc3c(c2c(=O)[nH]1)CCCC3)NCCOc1ccccc1	none
COc1cc(/C=N/NC(=O)c2cc(C3CC3)[nH]n2)ccc1O	none
COCc1cc(N2CCN(C(=O)OC(C)(C)C)C[C@@H]2C)ccc1N1CCN(Cc2ccccc2)[C@@H](C)C1	none (no result: Rin1-Abl PPI inh, Neddylation inh)
